TIM10 inh – TIM10 yeast growth inhibition; S. cerevisiae TIM10 strain growth, BacTiter-Glo luminescence, 24 h; inhibition, % at 10 µM; 330,000 tested, 1.4% active;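 active = inhibition of 40% or more at the single tested concentration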;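 note: wild-type TIM10 isogenic control strain grown at permissive 25 °C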
tim23-1 inh – inhibits growth of tim23-1 mutant yeast | S. cerevisiae tim23-1 growth, BacTiter-Glo luminescence, 24 h | inhibition, % at 20 µM | 330,000 tested, 1.3% active | AID 463212;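 active = growth inhibition of the mutant yeast at or above 50%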;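 note: temperature-sensitive mutant grown at 25 °C; plate controls were DMSO-treated mutant yeast for no effect and medium wells lacking yeast for full effect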
tim10-1 inh – tim10-1 yeast growth inhibition. 330,000 tested, 2.2% active. S. cerevisiae tim10-1 ts strain growth, BacTiter-Glo, 24 h. inhibition, % at 20 µM;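 active = inhibition of at least 40%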;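 note: mutant grown at 25 °C; 0% = DMSO wells with yeast and 100% = wells holding no yeast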
PfHsp90 yeast 2 – inhibits growth of yeast expressing Plasmodium falciparum Hsp90. S. cerevisiae expressing PfHsp90, BacTiter-Glo ATP, 48 h; yeast lacking PDR1 and PDR3 efflux regulators. inhibition, % at 9.4 µM. 310,000 tested, 0.32% active;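 active = every replicate shows inhibition above about 80%, whatever the replicate mean, limit read from the data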;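 note: 0% = DMSO neutral controls and 100% = 20 µM radicicol positive controls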
Rce1 inhib – yeast Ras-converting enzyme inhibition | calls only | AID 2563 | 290,000 tested, 0.27% active | Q03530 | yeast membranes, quenched prenylated peptide cleavage fluorescence;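 active = fall in fluorescence gain of 50% or more versus controls, with final raw signal at or below 3038400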;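 note: plate controls were neutral control wells for no effect and wells lacking membranes for full effect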
Target sequence (Q03530 whole entry, looked up): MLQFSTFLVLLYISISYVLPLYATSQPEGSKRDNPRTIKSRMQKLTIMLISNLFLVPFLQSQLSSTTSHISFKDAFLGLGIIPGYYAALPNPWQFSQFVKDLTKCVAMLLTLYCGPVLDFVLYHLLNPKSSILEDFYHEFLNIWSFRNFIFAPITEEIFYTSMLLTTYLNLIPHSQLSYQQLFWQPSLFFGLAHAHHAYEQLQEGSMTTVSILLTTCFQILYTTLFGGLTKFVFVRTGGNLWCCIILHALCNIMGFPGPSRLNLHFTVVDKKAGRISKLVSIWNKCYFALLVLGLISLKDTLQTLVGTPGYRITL
tim10-1 conf – tim10-1 yeast growth inhibition, confirmed | 7,400 tested, 56% active | inhibition, % at 20 µM | S. cerevisiae tim10-1 ts strain growth, BacTiter-Glo, 24 h | shares compounds with tim10-1 inh;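 active = inhibition of yeast growth at or above a set limit in either of two repeat tests at 20 µM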;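 note: tim10-1 mutant grown at permissive 25 °C to find synthetic lethal compounds; 0% = DMSO yeast wells and 100% = medium wells without yeast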
An asterisk follows results filed as active; i = inactive; . = no result given. A selection: hits, their analogues and other compounds. The true share with any hit is near 3.7%.

SMILES	TIM10 inh	tim23-1 inh	tim10-1 inh	PfHsp90 yeast 2	Rce1 inhib	tim10-1 conf
O=C(NCc1ccccc1)c1nc(S(=O)(=O)Cc2ccccc2)ncc1Cl	31.0	42.1	51.6*	-20.8	i	9.3
CCOc1ccccc1C(=O)Nc1cc(OC)ccc1OC	39.5	42.1	43.1*	-3.4	i	37.2*
Cc1ccc(OCCn2c(=O)cnc3ccccc32)cc1	-23.2	-2.3	-6.0	-17.9	i	.
CC(OC(=O)c1ccc2c(c1)NC(=O)CS2)C(=O)c1ccc(F)cc1 (configuration not stated)	-17.7	21.8	-28.6	.	.	.
CN(C)C(=O)CSc1nnc(-c2cc(-c3cccs3)nc3ccccc23)o1	31.8	33.7	40.4*	9.8	i	38.2*
Fc1ccc(Oc2nc(-c3ccccc3)nnc2C(F)(F)F)cc1	37.9	46.7	50.2*	.	i	22.5
C=CS(=O)(=O)N(Cc1ccc(Cl)c(Cl)c1)C[C@@H](O)CO	0.5	37.7	19.8	-14.7	.	.
N/C(=N\S(=O)(=O)c1cc(C(F)(F)F)cc(C(F)(F)F)c1)c1ccc(Cl)cc1	35.0	47.5	45.8*	-97.0	i	42.6*
Fc1ccccc1CNCCC(Cc1ccccc1)c1ccc2c(c1)OCO2 (configuration not stated)	9.5	13.4	46.9*	-11.2	i	27.8
OCC[C@H]1C[C@H](O)[C@@H](O)[C@]2(OCc3ccccc32)O1	8.3	2.0	3.1	-23.1	.	.
N/C(=N\OC(=O)CCCc1ccccc1)c1ccccc1	34.8	35.1	44.9*	-4.3	i	43.7*
Oc1c(N=Nc2ccccc2)sc2ccccc12	3.2	6.7	0.7	7.5	i	.
COc1ccc(-c2noc(C3CCCN(C(=O)CCc4ccccc4)C3)n2)cc1 (configuration not stated)	37.4	47.7	41.9*	.	i	32.8*
CCn1c(SC(C)C)nnc1-c1cc(-c2ccccc2)sc1N	38.8	39.1	46.4*	.	i	38.5*
CC1(C)CC(=O)C2=C(C1)N=C1c3ccccc3C(=O)C1C2c1ccc(Cl)cc1 (configuration not stated)	34.8	31.7	44.2*	0.3	i	31.2*
COC(=NC(C)C)NC(C)C	-10.5	-2.3	9.3	.	i	.
CCOc1ccc(Nc2ncnc3c2cnn3-c2ccccc2)cc1	14.5	-12.7	-25.0	-6.6	i	.
O=C(NCC1CCCO1)c1ccc2c(c1)C(=O)N(c1cccc([N+](=O)[O-])c1)C2=O (configuration not stated)	-13.9	9.3	-13.9	13.3	i	.
CCn1c(=O)n(CC)c2cc(N3CCCC3)c(NC(=O)c3ccc(C)cc3)cc21	-8.8	31.7	42.2*	28.3	i	-15.4
COc1ccccc1N1CCN(C(=O)c2ccc3[nH]c(C)c(C)c3c2)CC1	25.9	45.6	42.3*	-27.7	i	25.2
CCNS(=O)(=O)c1ccc(CCC(=O)Nc2ccc(C(=O)OC)cc2)cc1	14.2	7.3	2.5	2.5	i	.
O=Cc1c[nH]c2ccc(NC(=O)OCc3ccccc3)cc12	.	.	.	-5.9	.	.
FC(F)(F)c1ccc(/C=N/NC(=S)NC2CCCCC2)cc1	-4.7	-34.1	30.7	6.4	i	.
O=S(=O)(NCCCN1CCOCC1)c1ccc2ccccc2c1	-35.9	-17.4	-16.6	6.4	i	.
c1ccc(N2CCN(Cc3cnc(N4CCOCC4)s3)CC2)cc1	2.5	-3.0	7.3	4.7	i	.
SMILES	TIM10 inh	tim23-1 inh	tim10-1 inh	PfHsp90 yeast 2	Rce1 inhib	tim10-1 conf
COc1cccc(C(=O)O/N=C(\N)c2ccccn2)c1	28.8	33.4	40.2*	13.4	.	45.6*
Cc1c(Cl)cccc1-n1c(SCC(=O)N(C)Cc2ccccc2)nnc1-c1ccncc1	35.2	18.2	20.9	.	i	.
CN(/N=C/c1cc(Br)cc(Br)c1O)c1ccccc1	24.3	19.7	43.0*	-4.2	i	35.3*
Nc1nc(-c2ccccc2)cs1	1.6	15.5	3.8	-5.1	i	.
COc1ccc(-c2oc3ncnc(NCCCN4CCOCC4)c3c2-c2ccc(OC)cc2)cc1	29.0	48.2	41.1*	28.2	i	23.4
COc1ccc(-c2cc(C)no2)cc1S(=O)(=O)N(C)c1ccc(C)cc1	-21.9	37.1	44.8*	-8.3	i	-31.6
Cc1ccc(NC(=O)Nc2ccc3c(c2)OCO3)c(Br)c1	-21.3	-4.6	-2.5	-8.9	i	.
NC(=O)C(CCCCN1CCCCC1)(c1ccccc1)c1ccccc1	.	.	.	3.9	.	.
Cc1ccc(-c2csc(C3C(N)=NC(S)=C(C#N)C34CCCCC4)n2)cc1 (configuration not stated)	33.0	32.9	44.5*	.	i	18.7
C/C(=N/NS(=O)(=O)c1ccccc1)c1ccc(Cl)cc1	32.2	12.6	40.0	8.8	i	19.5
Cc1ccc(C)c(NC(=O)c2nc(-c3ccccc3)n(-c3ccccc3)n2)c1	28.7	42.6	42.7*	2.9	.	28.0
CS(=O)(=O)c1ccccc1-c1nc(-c2ccc(C(F)(F)F)cc2)no1	28.3	44.4	40.1*	4.2	i	20.4
Cc1ccccc1CSCC(=O)N1CCN(c2ccccc2)CC1	10.1	26.9	44.0*	-14.3	i	22.6
Cc1occc1C(=O)Nc1ccc(S(=O)(=O)N2CCCC2)cc1	22.5	20.2	41.6*	.	i	26.6
COc1cc(C(=O)NC(C)CCn2cccn2)ccc1OC1CCN(C(C)=O)CC1 (configuration not stated)	7.0	-8.9	-12.4	-0.2	i	.
CC(=O)NNS(=O)(=O)c1scc(S(=O)(=O)c2ccc(Cl)cc2)c1C	10.5	18.0	0.9	-63.6	i	.
CCn1c(=O)n(CC)c2cc(N3CCCC3)c(NC(=O)c3ccccc3)cc21	10.7	22.0	24.5	3.8	i	.
COc1cccc(/C=C/C(=O)c2ccc(NC3=NCCCS3)cc2)c1	38.2	39.3	42.7*	4.8	i	36.8*
Cc1cc(C)n(C(=O)c2ccc([N+](=O)[O-])cc2[N+](=O)[O-])n1	12.4	49.3	40.5*	-21.5	i	30.1
COc1ccc(/C=N/NC(=O)c2ccoc2C)cc1OC	-13.3	10.4	2.5	3.9	i	.
O=C(CSc1nc2cc([N+](=O)[O-])ccc2n1-c1ccc(F)cc1)NC1CCS(=O)(=O)C1 (configuration not stated)	-7.8	-1.2	22.0	-24.6	i	.

Screening results: PubChem, several laboratories
